Assay outcomes as filed in PubChem BioAssay.
aSyn UTR act – Activators working through SNCA 5'UTR binding (MLPCN). alpha-synuclein 5'UTR reporter, activators screen. activity score, % (tested at 7.5 µM), hits read low. 300,000 tested, 7.1% active. AID 1814; in the data active means activity score below about -60%
Each line names hits and unclear results; the compound was inactive in the other large screens. These entries were drawn from the full list.

CCN(CC)CCNc1nc2cc(OC)c(OC)cc2c2nc(-c3ccccc3)nn12	aSyn UTR act -73
CCc1noc(C)c1C(=O)Nc1nc2ccc(F)cc2s1	aSyn UTR act -139.3
CS(=O)(=O)NNC(=O)Cn1nnc(-c2ccc(OCc3ccccc3Cl)cc2)n1	aSyn UTR act -107
Cn1cccc1C(=O)NNC(=O)c1ccccc1Br	aSyn UTR act -96.5
O=C(N/N=C/c1ccc(N2CCOCC2)s1)c1ccccc1Cl	aSyn UTR act -116
O=C(/C=C/c1ccc[nH]1)c1ccccc1	aSyn UTR act -64
Cn1c(NCc2cccs2)nc2ccccc21	aSyn UTR act -63
CCOC(=O)C(CC(=O)c1ccccc1)CC(=O)c1ccccc1	aSyn UTR act -105
COc1ccc2c(c1)[nH]c1c(=O)n(Cc3ccco3)cnc12	aSyn UTR act -65
CN1CCN(CC(=O)Nc2ccc(OCc3ccccc3)cc2)CC1	aSyn UTR act -90
CN(C)c1cccc(/C=C(\C#N)c2ccccc2)c1	aSyn UTR act -154.5
O=C(Nc1ccc(N2CCCCC2)cc1)c1cncc(Br)c1	aSyn UTR act -128
O=C(NC1CCCC1)c1cc(-c2ccc(Cl)cc2)on1	aSyn UTR act -234
Cc1ccc(NC(=O)C(=O)NCc2ccccn2)cc1	aSyn UTR act -110
CCOC(=O)C1CCCN(C(=O)CCc2nnc(-c3ccc(C(C)=O)s3)o2)C1 (configuration not stated)	aSyn UTR act -134.4
CC(C)n1c(SCC(=O)N2c3ccccc3Sc3ccccc32)nc2c1c(=O)n(C)c(=O)n2C	none
O=C(Oc1cccc(/C=N/NC(=O)c2ccccn2)c1)c1ccc([N+](=O)[O-])cc1	aSyn UTR act -100.0
O/N=C\c1ccc(-c2ccccc2)o1	aSyn UTR act -112.3
O=[N+]([O-])c1ccccc1OCCCOc1cccc2cccnc12	aSyn UTR act -96
Cc1ccc(/C=N/NC(=O)c2cccs2)cc1[N+](=O)[O-]	aSyn UTR act -107.3
O=C(Nc1ccc(-n2cnnn2)cc1)c1cn2ccccc2n1	aSyn UTR act -88.5
CCOC(=O)N/N=C\c1ccc(OC/C=C/c2ccccc2)cc1	aSyn UTR act -73
O=S(=O)(/N=C(/Nc1ccccc1)c1ccccc1O)c1ccccc1	aSyn UTR act -79
COc1ccc(C(=O)/C=C2\Sc3ccccc3N2C)cc1	aSyn UTR act -179.5
CCCCOc1ccc(C(=O)Nc2ccncc2)cc1	aSyn UTR act -123
CC1CCC(=O)N(CCOc2ccccc2)CC1 (configuration not stated)	aSyn UTR act -80
CC1(C)CCC(=O)N2CC[C@H]3C[C@H](OC(=O)Nc4ccccc4)C[C@@H]1[C@H]32	aSyn UTR act -116
C=CCNc1nc(N)c([N+](=O)[O-])c(Nc2ccccc2OC)n1	none
O=[N+]([O-])c1ccc(-c2nc(-c3ccncc3)no2)cc1	aSyn UTR act -73.7
O=C(O)c1ccc(N/N=C/c2ccnc3ccccc23)cc1	aSyn UTR act -119.4
O=C(N=C1N=C2C=CC=CN2Cc2ccccc21)c1ccc(S(=O)(=O)N2CCOCC2)cc1	aSyn UTR act -143
Oc1oc(-c2ccccc2)nc1/C=N/c1nccs1	aSyn UTR act -86.1
O=C(Cn1c(/C=C/c2ccccc2)nc2ccccc21)Nc1ccc(F)cc1	aSyn UTR act -72
CC(C)(C)c1ccc(-c2nnc(NC(=O)c3ccccc3)s2)cc1	aSyn UTR act -163
Cc1cc(N)c(-n2cc3c(=O)n(C)c(=O)n(C)c3c2)cc1C	aSyn UTR act -133.7
Cc1ccc(C(C)C)c(OCc2ccc(C(=O)N/N=C/c3ccc(O)cc3O)cc2)c1	none
COCCn1c(C(F)(F)F)ccc(NC(=O)c2ccccc2)c1=O	aSyn UTR act -96.5
O=C(NC(=S)Nc1ccccc1[N+](=O)[O-])c1ccccc1	aSyn UTR act -135.6
O=c1oc(Nc2ccccc2Cl)nc2ccccc12	aSyn UTR act -90.6
N#Cc1ccc(-c2cccnc2)nc1SCC(=O)Nc1sc2c(c1C#N)CCC2	aSyn UTR act -87.8
Cc1ccc(C(=O)N(C)c2ccc(OCC(=O)N3c4ccc(C)cc4C4CN(C)CCC43)cc2)cc1 (configuration not stated)	aSyn UTR act -86
COc1ccccc1N(CC(=O)N/N=C/c1c(O)ccc2ccccc12)S(C)(=O)=O	none
CCc1ccccc1OCC(=O)Nc1nc(-c2cccnc2)cs1	none
Fc1ccc(Cn2cccc2C2=NC(c3ccccc3)CO2)cc1 (configuration not stated)	aSyn UTR act -88.2
CCc1ccc2nc(NC(=O)c3cc(C)on3)sc2c1	aSyn UTR act -66.1
O=C(/C=C\Nc1ccc(Br)cc1)c1cccnc1	aSyn UTR act -69
COc1ccc2cc(C(=O)N3CCC(Cc4ccccc4)CC3)[nH]c2c1	aSyn UTR act -77
O=C(NC1CCCCCCC1)NC1CCCCC1	aSyn UTR act -127
O=C(NCC1CCCO1)c1cc(-c2ccc(Cl)cc2Cl)on1 (configuration not stated)	aSyn UTR act -164.3
N/C(=N\OC(=O)N1CCOCC1)c1ccccc1	aSyn UTR act -64
Cc1ccc(OCCNC(=O)c2ccc3c(c2)OCO3)cc1	aSyn UTR act -62
Cn1c(SCC(=O)c2ccccc2)nnc1-c1cnccn1	aSyn UTR act -67
CCOC(=O)C(Nc1ccc2ccccc2c1)C(=O)OCC	aSyn UTR act -138.1
Cc1ccsc1/C=N\NC(=O)c1n[nH]c2c1CCC2	none
COc1ccc(NC(=O)CCSc2ccc(F)cc2)cc1	aSyn UTR act -93
CN(C)c1ccc(N/C=C/C(=O)c2ccccc2)cc1	aSyn UTR act -65
CCOCCCNC(=O)c1ccc(Br)cc1	aSyn UTR act -84
O=C1CCC(O)CCN1CCSc1ccccc1 (configuration not stated)	aSyn UTR act -93
OC(COc1ccc(OCc2ccccc2)cc1)CN1CCCCC1 (configuration not stated)	aSyn UTR act -73.1
O=[N+]([O-])c1ccc(O)c(NC(=S)Nc2ccccc2)c1	aSyn UTR act -156.6
CN1CCC(=O)N([C@H](CSc2ccc(Br)cc2)c2ccccc2)CC1	aSyn UTR act -103.6
CC(C)(C)C(=O)N1CCN(c2ccc([N+](=O)[O-])cc2Cl)CC1	aSyn UTR act -64
Cc1ccc(-c2noc(CN3CCOCC3)n2)cc1	aSyn UTR act -87
Nc1nc(NCc2cccs2)nn1-c1ccccc1	aSyn UTR act -67
Cc1cccc(-n2nnc(C(=O)N3CCc4ccccc4C3)c2N)c1	aSyn UTR act -71.3
CC(=O)c1sc2nc(-c3ccco3)ccc2c1N	aSyn UTR act -81
Oc1c(CN2CCCCC2)cc(Br)c2cccnc12	none
COc1ccc2oc(C(=O)OCC(=O)NCCN3C(=O)CSC3=O)c(C)c2c1	aSyn UTR act -70.5
O=C(Nc1ccon1)c1ccc(N2CCCCC2)c([N+](=O)[O-])c1	aSyn UTR act -142.9
O=C(CCCN1C(=O)/C(=C/c2ccccc2Cl)SC1=S)NNC(=O)c1ccccc1Cl	none
COc1c(C)cccc1C(=O)Nc1ccc(N2CCOCC2)c(Cl)c1	aSyn UTR act -173.2
CC(/C=N/NC(=O)c1ccncc1)=C\c1ccc(C(C)C)cc1	aSyn UTR act -146
CN1c2ccccc2Oc2nnc(N3CCN(Cc4ccccc4)CC3)cc21	aSyn UTR act -97
CC(C)C(=O)Nc1nc(-c2ccc([N+](=O)[O-])cc2)cs1	aSyn UTR act -74
CCn1c(COc2ccccc2C)nc2ccccc21	aSyn UTR act -131
COc1ccc(CCNCC(O)Cn2c3ccccc3c3ccccc32)cc1OC (configuration not stated)	none
O=C(NC1CC1)C1CCN(c2nc3ccccc3s2)CC1	aSyn UTR act -86
COc1ccc(C(=O)NC(=S)NC(C)(C)C)cc1Br	aSyn UTR act -158
O=C(Nc1ccc(NC(=O)c2ccco2)cc1)c1ccc2c(c1)OCCO2	none
